hiPSC survival: enhancers of single-cell hiPSC survival, primary screen, ATPlite luminescence; 100% = ROCK inhibitor wells, 0% = DMSO; survival enhancement, % at 20 µM; 360,000 compounds, 0.044% hits; in the data active means survival enhancement above about 18%;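 further: cells exposed to compounds for 16 hours before the ATP read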
V-ATPase pH: regulators of yeast V-ATPase proton pumping, primary screen, pHLuorin cytosolic pH fluorescence | S. cerevisiae | response, % at 10 µM | 350,000 compounds, 0.37% hits; in the data active means response mostly above about 7.3%, no sharp cut-off; inactive means mostly below about 5.4%; further: actives read high
CR mimetic SO: reduction of superoxide in aged yeast, primary screen, HTS. S. cerevisiae aged cells, superoxide DHE fluorescence; hits give low values. superoxide response (% of plate mean), % at 10 µM. 330,000 compounds, 0.18% hits. AID 2690, 2010;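 active means superoxide response under a set limit, about three screen SD below normal, cut at about 65% in these data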;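 further: yeast aged for seven days with compound at 30 °C before DHE staining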
CTSL1 counter: Fasciola hepatica cathepsin L1 inhibitors, primary screen, counter-screen for PFM18AAP inhibitor project, biochemical, QFRET, fluorogenic peptide substrate; recombinant F. hepatica cathepsin L1, Z-Leu-Arg-MCA fluorescence; inhibition, % at 5.96 µM; 300,000 compounds, 0.49% hits;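 active means inhibition above the mean of all tested compounds plus 3 SD, set per screening campaign, cut at about 17% in these data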
Hits are given with their value. In the library only some 1% were active in any assay of this set; here they are far more common.

For COc1ccc(CN2C(=O)C(CC(=O)NCc3ccco3)CC(C(=O)N(C)C)=C2C)cc1 (configuration not stated) the results were hiPSC survival inactive and V-ATPase pH inactive.
For COc1ccc(Cn2c(O)c(C=NCCCn3ccnc3)c(=O)[nH]c2=O)cc1 the results were hiPSC survival 18, V-ATPase pH inactive, CR mimetic SO inactive and CTSL1 counter inactive.
Screening CC(C)C[C@H]1C(=O)N2CCCC2[C@]2(O)O[C@](NC(=O)[C@@H]3C=C4c5cccc6[nH]cc(c56)CC4N(C)C3)(C(C)C)C(=O)N12 (some centres not stated) returned hiPSC survival inactive, V-ATPase pH inactive, CR mimetic SO inactive and CTSL1 counter 31.
CCC(=NCc1cccnc1)c1c(O)n(Cc2ccccc2)c(=O)[nH]c1=O was read as hiPSC survival inactive, V-ATPase pH inactive, CR mimetic SO inactive and CTSL1 counter inactive.
O=C1NC(=O)N(Cc2ccc(F)cc2)C(=O)/C1=C\c1ccc(N2CCCC2)cc1 was read as hiPSC survival inactive, V-ATPase pH inactive, CR mimetic SO inactive and CTSL1 counter inactive.
O=C1NC(=O)N(Cc2ccc(F)cc2)C(=O)/C1=C\c1ccc([N+](=O)[O-])s1 was read as hiPSC survival inactive, V-ATPase pH 101, CR mimetic SO inactive and CTSL1 counter inactive.
Screening O=C1NC(=S)N(c2ccccc2)C(=O)/C1=C/c1ccco1 returned hiPSC survival inactive, V-ATPase pH 7.6, CR mimetic SO inactive and CTSL1 counter inactive.
`Cc1ccc(S(=O)(=O)N[C@@H](CCCCN)C(=O)CCl)cc1` gave hiPSC survival inactive, V-ATPase pH inactive, CR mimetic SO inactive and CTSL1 counter 85.
`Cc1ccc(S(=O)(=O)N2CC2(C)CCl)cc1` (configuration not stated) gave hiPSC survival inactive, V-ATPase pH inactive, CR mimetic SO inactive and CTSL1 counter 20.
For CC(C)[C@H]1C(=O)N2CCC[C@H]2[C@]2(O)O[C@](NC(=O)[C@@H]3C=C4c5cccc6[nH]cc(c56)C[C@H]4N(C)C3)(C(C)C)C(=O)N12 the results were hiPSC survival inactive, V-ATPase pH inactive, CR mimetic SO inactive and CTSL1 counter 36.
For COc1ccc(N2CCN(Cc3nc4ccccc4[nH]3)CC2)cc1 the results were hiPSC survival inactive, V-ATPase pH inactive, CR mimetic SO inactive and CTSL1 counter 17.
Screening O=C(c1ccc2nc(-c3ccco3)c(-c3ccco3)nc2c1)N1CCC2(CC1)OCCO2 returned hiPSC survival inactive, V-ATPase pH inactive, CR mimetic SO inactive and CTSL1 counter 17.
CCN1CCN(Cc2cccnc2)CC1 was read as hiPSC survival inactive, V-ATPase pH inactive, CR mimetic SO inactive and CTSL1 counter 19.
For COc1ccc(CN2C(=O)NC(=O)/C(=C/c3ccc([N+](=O)[O-])s3)C2=O)cc1 the results were hiPSC survival inactive, V-ATPase pH 133, CR mimetic SO inactive and CTSL1 counter inactive.
CCOc1cccc(N2C(=O)/C(=C/c3ccco3)C(=O)NC2=S)c1 was read as hiPSC survival inactive, V-ATPase pH inactive, CR mimetic SO inactive and CTSL1 counter inactive.
For CC(C)n1c(O)c(C2c3cc(Cl)ccc3Oc3[nH]c(=O)n(C(C)C)c(=O)c32)c(=O)[nH]c1=O (configuration not stated) the results were hiPSC survival 26 and V-ATPase pH 18.
For COC(=O)C12OCC34C(CC5C(C)=C(O)C(=O)CC5(C)C3C(O)C1O)OC(=O)C(OC(=O)/C=C(\C)C(C)C)C24 (configuration not stated) the results were hiPSC survival inactive and V-ATPase pH inactive.
CC(=O)c1c(O)n(-c2cccc(Cl)c2)c(=O)[nH]c1=O (tested in a mixture with another compound) was read as hiPSC survival inactive, V-ATPase pH inactive, CR mimetic SO inactive and CTSL1 counter inactive.
For COC(=O)C1=C(c2cccc(OCc3ccccc3)c2)C[C@@H]2CC[C@H]1N2C(=O)NCc1ccc(N(C)C)cc1 the results were hiPSC survival inactive, V-ATPase pH inactive and CR mimetic SO inactive.
For CC(C)[C@@]1(NC(=O)[C@@H]2C[C@@H]3c4cccc5[nH]cc(c45)C[C@H]3N(C)C2)O[C@@]2(O)[C@@H]3CCCN3C(=O)[C@H](Cc3ccccc3)N2C1=O the results were hiPSC survival inactive, V-ATPase pH inactive, CR mimetic SO inactive and CTSL1 counter inactive.

Screening results as filed in PubChem.
